PubChem BioAssay AID1159580 (chemical genetic matrix, 2015)
Among all 5,500 compounds or so, about 2,000 (36%) were called active. Not shown: some 18% with an inconclusive outcome. Cut-off read from the data, not from the text of the source: active = normalized growth mostly below about 0.91 (no sharp cut-off); inconclusive = no clear call, values can overlap the other calls; inactive = mostly above about 0.92. This is one part of the list.

Assay: chemical genetic growth profiling, strain panel (AID 1159580);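 note: tested at 20 µM; growth read once vehicle control cultures reached saturation at 30 °C; 1 = growth at the plate median or of vehicle wells; lower values mean less growth of the strain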
Conditions: growth OD
[1] = S. cerevisiae deletion strains, locus YAL013W, strain DEP1, stronger effect = lower value
[2] = S. cerevisiae deletion strains, locus YGR078C, strain PAC10, stronger effect = lower value
[3] = S. cerevisiae deletion strains, locus YJR075W, strain HOC1, stronger effect = lower value
[4] = S. cerevisiae deletion strains, locus YMR307W, strain GAS1, stronger effect = lower value
[5] = S. cerevisiae deletion strains, locus YNL322C, strain KRE1, stronger effect = lower value
[6] = S. cerevisiae deletion strains, locus YPL055C, strain LGE1, stronger effect = lower value
[7] = S. cerevisiae deletion strains, locus YBR229C, strain ROT2, stronger effect = lower value
[8] = S. cerevisiae deletion strains, locus YDL101C, strain DUN1, stronger effect = lower value
[9] = S. cerevisiae deletion strains, locus YDR150W, strain NUM1, stronger effect = lower value
[10] = S. cerevisiae deletion strains, locus YEL061C, strain CIN8, stronger effect = lower value
[11] = S. cerevisiae deletion strains, locus YHR030C, strain SLT2, stronger effect = lower value
[12] = S. cerevisiae deletion strains, locus YHR087W, strain rtc3, stronger effect = lower value
[13] = S. cerevisiae deletion strains, locus YJR043C, strain POL32, stronger effect = lower value
[14] = S. cerevisiae deletion strains, locus YLR039C, strain RIC1, stronger effect = lower value
[15] = S. cerevisiae deletion strains, locus YLR058C, strain SHM2 (second series), stronger effect = lower value
[16] = S. cerevisiae deletion strains, locus YLR085C, strain ARP6, stronger effect = lower value
[17] = S. cerevisiae deletion strains, locus YLR262C, strain YPT6, stronger effect = lower value
[18] = S. cerevisiae deletion strains, locus YML094W, strain GIM5, stronger effect = lower value
[19] = S. cerevisiae deletion strains, locus YMR219W, strain ESC1, stronger effect = lower value
[20] = S. cerevisiae deletion strains, locus YMR263W, strain SAP30, stronger effect = lower value
[21] = S. cerevisiae deletion strains, locus YNL153C, strain GIM3, stronger effect = lower value
[22] = S. cerevisiae deletion strains, locus YNL298W, strain CLA4 (second series), stronger effect = lower value
[23] = S. cerevisiae deletion strains, locus YNR030W, strain Alg12, stronger effect = lower value
[24] = S. cerevisiae deletion strains, locus YPL241C, strain CIN2, stronger effect = lower value
[25] = S. cerevisiae deletion strains, locus YPR135W, strain CTF4, stronger effect = lower value
[26] = S. cerevisiae deletion strains, locus YHR079C, strain IRE1, stronger effect = lower value
[27] = S. cerevisiae deletion strains, locus YJL095W, strain BCK1, stronger effect = lower value
[28] = S. cerevisiae deletion strains, locus YJR066W, strain TOR1, stronger effect = lower value
[29] = S. cerevisiae deletion strains, locus YLR113W, strain HOG1, stronger effect = lower value
[30] = S. cerevisiae deletion strains, locus YNL183C, strain NPR1, stronger effect = lower value
[31] = S. cerevisiae deletion strains, locus YOR231W, strain MKK1, stronger effect = lower value
[32] = S. cerevisiae deletion strains, locus YPL256C, strain CLN2, stronger effect = lower value

Measured: normalized growth

CCNC(=O)C1OC(n2cnc3c(NCc4ccccc4)ncnc32)C(O)C1O (centres undefined)
inactive: [1] 0.989 | S. cerevisiae deletion strains, locus YAL040C, strain CLN3, stronger effect = lower value 0.987 | S. cerevisiae deletion strains, locus YCL061C, strain MRC1 (second series), stronger effect = lower value 1.01 | S. cerevisiae deletion strains, locus YDR363W, strain ESC2, stronger effect = lower value 0.958 | S. cerevisiae deletion strains, locus YER002W, strain NOP16, stronger effect = lower value 1.01 | [2] 0.979 | [3] 1 | [4] 1 | S. cerevisiae deletion strains, locus YNL128W, strain TEP1, stronger effect = lower value 0.959 | S. cerevisiae deletion strains, locus YNL175C, strain NOP13, stronger effect = lower value 0.967 | S. cerevisiae deletion strains, locus YNL197C, strain WHI3, stronger effect = lower value 0.95 | S. cerevisiae deletion strains, locus YNL224C, strain SQS1, stronger effect = lower value 0.984 | [5] 0.99 | S. cerevisiae deletion strains, locus YOR083W, strain WHI5 (second series), stronger effect = lower value 0.956 | [6] 1

Cc1noc(N)c1C(N)=S
inactive: [1] 0.986 | [7] 1 | [8] 1.02 | S. cerevisiae deletion strains, locus YDL134C, strain PPH21, stronger effect = lower value 0.993 | [9] 1 | [10] 1 | [2] 1.02 | [11] 1.05 | [12] 1 | [13] 1.01 | [3] 1.05 | [14] 1.05 | [15] 1 | [16] 1.17 | [17] 1.01 | [18] 0.99 | [19] 1.01 | [20] 1 | [21] 1.01 | [22] 1.03 | [5] 0.998 | [23] 0.995 | [6] 1.01 | [25] 0.982 | S. cerevisiae strains, strain wild type, stronger effect = lower value 0.986
active: [24] 1.17 [resistant]

Cc1noc(C)c1NC(N)=O
inactive: [1] 0.994 | [7] 0.989 | [8] 0.974 | [9] 0.979 | [10] 0.981 | [2] 0.983 | S. cerevisiae deletion strains, locus YGR229C, strain SMI1, stronger effect = lower value 1.03 | [11] 1.04 | [12] 0.968 | S. cerevisiae deletion strains, locus YJL187C, strain SWE1, stronger effect = lower value 0.998 | [13] 0.995 | [3] 1.04 | S. cerevisiae deletion strains, locus YKL190W, strain CNB1, stronger effect = lower value 1.01 | [14] 0.97 | [15] 0.992 | [16] 1.01 | [17] 0.997 | [18] 0.952 | [19] 0.993 | [20] 1.03 | [4] 1.21 | [21] 0.999 | [22] 0.978 | [5] 0.987 | [23] 0.987 | S. cerevisiae deletion strains, locus YOL006C, strain TOP1, stronger effect = lower value 1.04 | [6] 0.975 | [24] 0.986 | [25] 0.898

OC1CCN(c2cc(C(F)(F)F)nc3cc(Cl)cc(Cl)c23)CC1
inactive: S. cerevisiae deletion strains, locus YAR019C, strain CDC15, stronger effect = lower value 0.982 | S. cerevisiae deletion strains, locus YBL105C, strain PKC1, stronger effect = lower value 0.984 | S. cerevisiae deletion strains, locus YBR135W, strain CKS1, stronger effect = lower value 0.978 | S. cerevisiae deletion strains, locus YBR136W, strain MEC1, stronger effect = lower value 0.978 | S. cerevisiae deletion strains, locus YBR160W, strain CDC28, stronger effect = lower value 0.973 | S. cerevisiae deletion strains, locus YDL017W, strain CDC7, stronger effect = lower value 0.977 | S. cerevisiae deletion strains, locus YDL028C, strain MPS1, stronger effect = lower value 0.982 | [8] 0.976 | S. cerevisiae deletion strains, locus YDL108W, strain KIN28, stronger effect = lower value 0.979 | S. cerevisiae deletion strains, locus YDL132W, strain cdc53, stronger effect = lower value 0.969 | S. cerevisiae deletion strains, locus YDL214C, strain PRR2, stronger effect = lower value 0.98 | S. cerevisiae deletion strains, locus YDR052C, strain DBF4, stronger effect = lower value 0.989 | S. cerevisiae deletion strains, locus YDR054C, strain cdc34, stronger effect = lower value 0.969 | S. cerevisiae deletion strains, locus YDR226W, strain ADK1, stronger effect = lower value 0.973 | S. cerevisiae deletion strains, locus YDR477W, strain SNF1, stronger effect = lower value 0.913 | S. cerevisiae deletion strains, locus YER123W, strain YCK3, stronger effect = lower value 0.965 | S. cerevisiae deletion strains, locus YER133W, strain GLC7, stronger effect = lower value 0.971 | S. cerevisiae deletion strains, locus YFL009W, strain cdc4, stronger effect = lower value 0.986 | S. cerevisiae deletion strains, locus YFL029C, strain CAK1, stronger effect = lower value 0.984 | S. cerevisiae deletion strains, locus YFR003C, strain YPI1, stronger effect = lower value 0.978 | S. cerevisiae deletion strains, locus YFR019W, strain FAB1, stronger effect = lower value 1 | S. cerevisiae deletion strains, locus YFR028C, strain CDC14, stronger effect = lower value 0.979 | S. cerevisiae deletion strains, locus YGR040W, strain KSS1, stronger effect = lower value 0.921 | S. cerevisiae deletion strains, locus YGR052W, strain FMP48, stronger effect = lower value 1.1 | S. cerevisiae deletion strains, locus YGR092W, strain DBF2, stronger effect = lower value 0.994 | [26] 0.979 | S. cerevisiae deletion strains, locus YHR082C, strain KSP1, stronger effect = lower value 1.06 | S. cerevisiae deletion strains, locus YHR205W, strain SCH9, stronger effect = lower value 0.975 | S. cerevisiae deletion strains, locus YIL147C, strain SLN1, stronger effect = lower value 0.976 | [27] 0.887 | S. cerevisiae deletion strains, locus YJL128C, strain PBS2, stronger effect = lower value 0.989 | S. cerevisiae deletion strains, locus YJL157C, strain FAR1, stronger effect = lower value 0.972 | S. cerevisiae deletion strains, locus YJR016C, strain ILV3, stronger effect = lower value 0.984 | S. cerevisiae deletion strains, locus YJR066W, strain TOR1 (second series), stronger effect = lower value 0.963 | [28] 0.938 | S. cerevisiae deletion strains, locus YKL048C, strain ELM1, stronger effect = lower value 0.979 | S. cerevisiae deletion strains, locus YKL067W, strain YNK1, stronger effect = lower value 0.977 | S. cerevisiae deletion strains, locus YKL101W, strain HSL1, stronger effect = lower value 0.984 | S. cerevisiae deletion strains, locus YKL193C, strain SDS22, stronger effect = lower value 0.969 | S. cerevisiae deletion strains, locus YKL203C, strain TOR2, stronger effect = lower value 0.987 | [29] 0.951 | S. cerevisiae deletion strains, locus YLR133W, strain CKI1, stronger effect = lower value 0.976 | S. cerevisiae deletion strains, locus YLR403W, strain SFP1, stronger effect = lower value 0.992 | S. cerevisiae deletion strains, locus YML070W, strain DAK1, stronger effect = lower value 0.969 | S. cerevisiae deletion strains, locus YMR001C, strain CDC5, stronger effect = lower value 0.971 | S. cerevisiae deletion strains, locus YMR205C, strain PFK2 (second series), stronger effect = lower value 0.975 | S. cerevisiae deletion strains, locus YMR277W, strain FCP1, stronger effect = lower value 0.97 | S. cerevisiae deletion strains, locus YNL006W, strain LST8, stronger effect = lower value 0.968 | S. cerevisiae deletion strains, locus YNL020C, strain ARK1, stronger effect = lower value 0.972 | S. cerevisiae deletion strains, locus YNL161W, strain CBK1, stronger effect = lower value 0.975 | [30] 0.971 | S. cerevisiae deletion strains, locus YNL207W, strain RIO2, stronger effect = lower value 0.979 | S. cerevisiae deletion strains, locus YNL222W, strain SSU72, stronger effect = lower value 0.98 | S. cerevisiae deletion strains, locus YNL307C, strain MCK1 (second series), stronger effect = lower value 0.962 | S. cerevisiae deletion strains, locus YOL078W, strain AVO1, stronger effect = lower value 0.98 | S. cerevisiae deletion strains, locus YOL136C, strain PFK27, stronger effect = lower value 0.981 | S. cerevisiae deletion strains, locus YOR061W, strain CKA2, stronger effect = lower value 0.964 | S. cerevisiae deletion strains, locus YOR119C, strain RIO1, stronger effect = lower value 1.01 | [31] 0.946 | S. cerevisiae deletion strains, locus YOR329C, strain SCD5, stronger effect = lower value 0.986 | S. cerevisiae deletion strains, locus YPL031C, strain PHO85, stronger effect = lower value 0.908 | S. cerevisiae deletion strains, locus YPL153C, strain RAD53, stronger effect = lower value 0.937 | S. cerevisiae deletion strains, locus YPL204W, strain HRR25, stronger effect = lower value 0.938 | S. cerevisiae deletion strains, locus YPL209C, strain IPL1, stronger effect = lower value 0.971 | [32] 0.947 | S. cerevisiae deletion strains, locus YPR025C, strain CCL1, stronger effect = lower value 0.969 | S. cerevisiae deletion strains, locus YPR106W, strain ISR1, stronger effect = lower value 0.991 | S. cerevisiae deletion strains, locus YPR111W, strain DBF20, stronger effect = lower value 0.985 | S. cerevisiae deletion strains, strain NNK1, stronger effect = lower value 1 | S. cerevisiae deletion strains, strain TSCII, stronger effect = lower value 0.97
active: [11] 0.793

CC(=O)Nc1c(I)c(NC(C)=O)c(I)c(C(=O)O)c1I
inactive: [11] 0.975 | [26] 1 | [27] 0.989 | [28] 0.932 | [29] 0.977 | [30] 0.941 | [31] 0.99 | [32] 0.974
